A selection: hits, their analogues and other compounds. The true share with any hit is near 2.4%.
TMEM16A act = activators or potentiators of mouse TMEM16A chloride channel; Q8BHY3; HEK293 TMEM16A/YFP-H148Q/I152L, iodide quench fluorescence; active compounds read low; B-score at 10 µM; 340,000 tested, 0.3% active; AID 623877;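 active = fluorescence-ratio B-score plate-corrected deviation score at least 3 library SD below zero, with starting fluorescence score within 5 deviations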;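 also: channel opened by trigger with iodide after compound preincubation; score built on the fluorescence ratio of max minus min over baseline; more negative score means more quench and so TMEM16A activation or potentiation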
Target sequence (Q8BHY3 whole entry, looked up): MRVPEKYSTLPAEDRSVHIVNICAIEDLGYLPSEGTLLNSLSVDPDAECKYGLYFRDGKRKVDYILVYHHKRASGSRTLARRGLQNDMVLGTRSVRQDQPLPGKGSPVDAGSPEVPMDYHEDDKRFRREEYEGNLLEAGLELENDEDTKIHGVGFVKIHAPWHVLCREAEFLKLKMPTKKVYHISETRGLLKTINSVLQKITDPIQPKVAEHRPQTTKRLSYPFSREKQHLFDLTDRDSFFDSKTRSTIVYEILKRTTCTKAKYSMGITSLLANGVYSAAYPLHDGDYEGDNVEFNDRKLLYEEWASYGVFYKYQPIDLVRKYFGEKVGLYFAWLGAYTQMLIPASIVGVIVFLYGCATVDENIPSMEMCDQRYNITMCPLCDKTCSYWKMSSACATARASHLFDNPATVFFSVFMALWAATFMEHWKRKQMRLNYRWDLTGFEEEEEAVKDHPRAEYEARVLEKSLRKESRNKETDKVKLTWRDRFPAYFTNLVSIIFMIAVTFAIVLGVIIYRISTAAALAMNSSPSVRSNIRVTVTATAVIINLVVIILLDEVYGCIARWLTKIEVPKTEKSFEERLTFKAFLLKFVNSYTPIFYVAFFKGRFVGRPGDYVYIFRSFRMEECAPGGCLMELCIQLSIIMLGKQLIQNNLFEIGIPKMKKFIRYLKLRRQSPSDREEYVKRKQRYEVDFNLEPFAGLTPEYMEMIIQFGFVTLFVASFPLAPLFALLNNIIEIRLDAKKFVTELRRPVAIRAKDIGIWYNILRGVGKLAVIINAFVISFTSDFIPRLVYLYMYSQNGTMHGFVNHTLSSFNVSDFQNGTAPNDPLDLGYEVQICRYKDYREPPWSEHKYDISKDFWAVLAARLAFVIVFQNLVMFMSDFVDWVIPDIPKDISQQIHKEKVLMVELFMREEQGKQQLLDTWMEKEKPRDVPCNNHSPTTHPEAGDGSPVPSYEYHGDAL
RTF Ca sens inh = cardiac RTF calcium desensitization; IANBD-labeled cardiac RTF, Ca2+ fluorescence; inhibition, % at 7.15 µM; 340,000 tested, 0.12% active; AID 493244;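 active = inhibition above the mean inhibition of all tested compounds plus 3 SD, cut at about 17% in these data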;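 also: assay run at fixed EC70 calcium of 1.6 mM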
ANO1 block = blocks the mouse calcium-activated chloride channel TMEM16A | Q8BHY3 | HEK293 TMEM16A/YFP iodide influx fluorescence, ionomycin | normalized B-score (activity score, 25-100; higher = stronger inhibition) at 10 µM | 310,000 tested, 1.2% active;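 active = ratio plate-corrected score three or more library SD toward inhibition, starting fluorescence score within five deviations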;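 also: score derived from kinetic fluorescence span divided by baseline fluorescence per well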
CRFBP-R2 agonist = CRF-BP/CRF-R2 complex agonism; activation, % at 13.2 µM; HEK293 CRF-R2/CRF-BP, calcium dye fluorescence (FLIPR); percent of saturating CRF peptide response; 350,000 tested, 0.46% active;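 active = activation of at least 50%, plus an integration ratio under a set limit after plate pattern correction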;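 also: plate controls were neutral control wells without compound for no effect and CRF at EC100 for full effect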
RTF Ca sens act = increases calcium sensitivity of human cardiac regulated thin filaments. P19429+P45379. IANBD-labeled TnC RTF fluorescence at EC20 calcium; 0% EC20 calcium, 100% full calcium. activation, % at 7.2 µM. 340,000 tested, 0.24% active. AID 493008;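 active = activation above the mean over all tested compounds plus 3 SD, cut at about 30% in these data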;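 also: rise in fluorescence read as greater calcium sensitivity of cardiac thin filaments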
CRFBP-R2 block = blocks CRF-induced signaling of the CRF-BP/CRF-R2 complex | HEK293 CRF-R2/CRF-BP, CRF-induced calcium fluorescence | inhibition, % at 11.8 µM | 350,000 tested, 0.59% active;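 active = inhibition of the ligand-induced calcium signal above about 50% at the single tested concentration, limit read from the data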
Active calls of the source: *; i = inactive; / = not tested or not shown.

SMILES	TMEM16A act	RTF Ca sens inh	ANO1 block	CRFBP-R2 agonist	RTF Ca sens act	CRFBP-R2 block
O=C(CSc1nncn1-c1ccccc1)Nc1cc(Cl)cc(Cl)c1	i	-6	25*	-1	1	-2
COc1ccc2nc(NC(=O)c3cccnc3SC)sc2c1	i	-2	i	-2	-1	6
CC(C)S(=O)(=O)C1=NSC2=NC(=O)/C(=C\c3ccc(-c4ccccc4)o3)C(=N)N21	i	4	25*	8	-1	18
Cc1ccc(NC2=NCCCCC2)cc1C	i	-4	i	2	9	7
CSc1nc(C)cc(SCC(=O)N/N=C/c2ccccc2)n1	i	5	i	1	-4	3
Cn1c(=O)[nH]c(=O)c2[nH]c(N(Cc3ccccc3)Cc3ccccc3)nc21	i	2	i	-1	-6	-50
Cc1cc(C)cc(N2C(=O)CSC2c2cccs2)c1 (stereo not drawn)	i	-11	i	51*	6	-68
CCCc1cc(C(=O)OC)c(NC(=O)CCC(=O)O)s1	i	-4	i	1	-3	4
CCc1ccc(/C=C2/SC(=S)N(CCCC(=O)Nc3ccccc3C(=O)O)C2=O)cc1	i	1	100*	1	-3	45
Cc1nc(N)sc1-c1csc(N(C)c2ccc(O)cc2)n1	i	3	i	-1	-4	51*
Clc1ccc(CNc2nc(N3CCOCC3)nc(N3CCOCC3)n2)cc1	-7.6*	-7	i	-4	-4	1
CCCCn1c(N)c(N(CCOC)C(=O)CN2c3ccccc3CC2C)c(=O)[nH]c1=O (stereo not drawn)	i	2	i	0	4	0
CN(Cc1ccc(F)cc1)C(=O)c1cccc(S(=O)(=O)N2CCN(Cc3ccccc3)CC2)c1	i	7	i	-1	-8	8
CCc1nc(NCc2ccccc2)c(C#N)c2c1CCCC2	i	-19	i	0	-2	-14
CCOc1ccccc1C(=O)Oc1cc(C)[nH]c(=O)c1[N+](=O)[O-]	i	-3	i	-2	7	19
CN(c1ccccc1)S(=O)(=O)c1ccc2c(c1)oc(=O)n2C	i	2	i	0	1	59*
Cn1c(=O)c2sccc2n(Cc2ccccc2)c1=O	i	3	i	-4	-5	3
CC(=O)NCCSc1ccc(S(=O)(=O)N2CCCC2)cn1	-21*	-2	/	-1	0	6
O=C1c2ccccc2-c2onc3ccc(Oc4ccccc4)c1c23	i	-56	i	18	31*	-66
COc1ccc2cc(C(=O)NCCCN3CCCC3=O)[nH]c2c1	i	2	i	-1	-3	12
CCCNC(=O)Cn1c(=O)oc2cc(S(=O)(=O)N3CC(C)CC(C)C3)ccc21 (stereo not drawn)	-41*	-9	i	0	1	7
CCC(CO)NCc1cc(OC)c(OCC(=O)NCCc2ccccc2)cc1Br (stereo not drawn)	i	3	i	-1	-5	-13
COCCNC(=O)Cn1c(=O)oc2cc(S(=O)(=O)N3CC(C)CC(C)C3)ccc21 (stereo not drawn)	i	-4	i	0	3	1
C=CCSc1nnc(C)c(/C=C/Nc2ccc(Cl)cc2)n1	i	/	i	114*	/	-196
COC(C/C=C\[C@@H](O)COCc1ccccc1)OC	i	-6	/	-1	1	2
SMILES	TMEM16A act	RTF Ca sens inh	ANO1 block	CRFBP-R2 agonist	RTF Ca sens act	CRFBP-R2 block
O=C(Nc1ccc(Oc2ccc(Cl)cc2)c(Cl)c1)c1cc(I)cc(I)c1O	-5.9*	5	100*	13	2	45
COc1ccc(C(=O)Nc2ccccc2-c2nnn(CC(=O)N3CCOCC3)n2)cc1	i	-3	i	10	-3	-3
CCOc1ccc(-n2cc(C(=O)c3cc(Cl)ccc3O)cc(C#N)c2=O)cc1	i	-17	25*	13	7	23
Cc1nc2sccn2c1-c1csc(NCc2ccccc2)n1	i	5	25*	0	-19	3
COC(=O)c1ccc(CSc2nc3ccccc3[nH]2)o1	i	4	i	-1	0	-12
CCOc1cccc(C2C(C(=O)c3ccco3)=C(O)C(=O)N2c2nnc(C)s2)c1 (stereo not drawn)	i	-6	/	20	5	-15
O=C(Oc1ccc2c(=O)c(Oc3ccc4ccccc4c3)coc2c1)c1ccco1	-5.9*	-3	i	1	-3	-9
CN1[C@@H]2CC[C@H]1CC(OC(=O)C(CO)c1ccccc1)C2 (stereo partly drawn)	i	i	i	-2	i	23
Cc1cccc2sc(NNC(=O)c3ccc(S(=O)(=O)N4CCCC(C)C4)cc3)nc12 (stereo not drawn)	i	-1	25*	2	5	-20
S=c1nc(NCCc2ccccc2Cl)c2ccccc2[nH]1	/	-4	i	1	-2	-13
COc1ccccc1OCCSc1nc2ccccc2n1CC(=O)O	/	/	/	-1	/	-7
CCCCCC(=O)Nc1cc(S(=O)(=O)O)cc2cc(S(=O)(=O)O)cc(O)c12	i	67*	/	-1	-49	-1
CN(C)S(=O)(=O)c1cccc(NC(=S)Nc2cc(Cl)cc(Cl)c2)c1	i	-5	100*	40	2	16
CCOC(=O)/C(=C/C1=CC(=C/N(C)C)/C(=O)O1)C(C)=O	i	-56	i	29	53*	-10
O=C1CSC(=S)N1N=Cc1c(F)cccc1Cl	/	/	/	55*	/	29
CCOC(=O)C1=C(COC(=O)COc2ccc(C(C)=O)cc2)NC(=O)NC1C (stereo not drawn)	i	1	i	1	2	-7
CC(CCC(C)C(C)(C)C)[C@@H]1CC[C@H]2C3C[C@H](OS(O)(=S)=S)[C@H]4C[C@H](OS(O)(=S)=S)[C@@H](OS(O)(=S)=S)C[C@]4(C)[C@H]3CC[C@]12C (stereo partly drawn) (tested in a mixture with another compound)	-11*	56*	/	55*	-23	30
Cc1cccc(C(=O)N2c3ccccc3C(=O)OC2c2ccc3c(c2)OCO3)c1 (stereo not drawn)	i	-6	i	2	3	75*
O=C(N/N=C/c1ccccc1O)NC12CC3CC(CC(C3)C1)C2	i	-1	i	0	-4	-4
CCOC(=O)c1c(CC(C)C)csc1N	i	-6	i	-3	-7	55*

Screens as filed in PubChem BioAssay.
